SARS PLP yeast – qHTS of Yeast-based Assay for SARS-CoV PLP | 0.19% of 330,000 active | S. cerevisiae expressing SARS-CoV PLpro, growth rescue | AID 485353, 2010 | Potency, µM (highest dose often 32.9 µM), for the others: at the top dose activity, positive = growth rescue, most hits filed as activators; also: potency is read from the fitted curve at half-maximal effect; 0% is about no effect; nearly all actives have a fitted effect of over 55% in size
Pf growth 48h – Primary qHTS for delayed death inhibitors of the malarial parasite plastid, 48 hour incubation; AID 504832, 2011; 5.9% of 310,000 active; Potency, µM (series often up to 28.7 µM), inactives show at the top dose activity change, negative = inhibition, hits mostly inhibitors; P. falciparum luciferase growth in erythrocytes, 48 h; active = well fitted inhibition curve with a large enough effect; inconclusive = small, poorly fitted or top-dose-only effect, or another doubt; inactive = no such curve, though single readings can be large or run the other way; also: potency is read from the fitted curve at half-maximal effect; % is scaled to controls: 0 for no effect and ±100 for the full control effect
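Firefly luciferase activity from engineered P. falciparum reports growth; inhibitors lower the luminescent signal. Cultures contained 2% hematocrit erythrocytes at 0.1% final parasitemia.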
Shiga inhibitor – A qHTS for Small Molecule Inhibitors of Shiga Toxin; AID 2315, 2010; inhibition, % at 38.7 µM; 9.2% of 290,000 active; Vero cells, Shiga toxin protein synthesis inhibition reporter; in the data active = inhibition mostly above about 28%, no sharp cut-off; inactive = mostly below about 43%; also: 0% is about no effect
NS1 inh – qHTS Assay for Inhibitors of Influenza NS1 Protein Function | Potency, µM (series often up to 46.1 µM), for the others: at the highest dose activity, positive = more growth | 0.4% of 270,000 active | AID 2326, 2010; also: potency is read from the fitted curve at half-maximal effect; actives are rising curves; nearly all actives have a fitted effect of over 50% in size
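OD600 was taken as the measure of yeast growth restored by compound in an NS1-expressing S. cerevisiae strain. Cells had been washed out of glucose medium and diluted 1:100 into galactose -URA medium, pH 6.0.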
CHX counter – Cycloheximide Counterscreen for Small Molecule Inhibitors of Shiga Toxin; cell reporter, cycloheximide protein synthesis inhibition counterscreen; max response, %; AID 2314, 2010; 12% of 300,000 active; in the data active = max response mostly above about 13%, no sharp cut-off; inactive = mostly below about 14%; also: read at 38.3 µM for the half of the compounds with a filed dose; 0% is about no effect
Pf growth 96h – Primary qHTS for delayed death inhibitors of the malarial parasite plastid, 96 hour incubation | AID 504834, 2011 | 6.9% of 320,000 active | Potency, µM (highest dose often 28.7 µM), for the others: at the top dose activity change, negative = inhibition, hits mostly inhibitors | P. falciparum luciferase reporter growth, 96 h; active = well fitted inhibition curve with a large enough effect; inconclusive = small, poorly fitted or top-dose-only effect, or another doubt; inactive = no such curve, though single readings can be large or run the other way; also: potency is read from the fitted curve at half-maximal effect; % is scaled to controls: 0 for no effect and ±100 for the full control effect
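P. falciparum expressing integrated firefly luciferase grown in erythrocytes (2% hematocrit, 0.05% parasitemia final) with compounds for 96 hours at 37 C, 5% CO2. Growth inhibition read as loss of luminescence after adding luciferase detection reagent.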
NS1 inh valid – Assay for Inhibitors of Influenza NS1 Protein Function: Hit Validation; shares compounds with NS1 inh; influenza NS1 function cell assay, 15-point titration; activity change, negative = inhibition, % at 32.9 µM; 1,400 tested, under 10 active; AID 492980, 2010; also: 0% is about no effect
Numbers without * were called inactive; ? = inconclusive; . = no result given. An excerpt weighted towards active compounds, which were near 21% of everything screened. Unless noted, calls follow the shape of the full dose curve.

SMILES | SARS PLP yeast | Pf growth 48h | Shiga inhibitor | NS1 inh | CHX counter | Pf growth 96h | NS1 inh valid
COc1ccc(/C=C2/C(=O)N(c3c(F)c(F)c(F)c(F)c3F)N=C2C)cc1 | 6% | 7% | . | 11µM* | 20* | ? | 12
O=C1CCCC/C1=C\Nc1ccc(O)cc1 | 0% | ? | 64* | ? | 41* | . | -9
O=C(N/N=C/C=C/c1ccccc1[N+](=O)[O-])c1cc(-c2ccccc2)n[nH]1 | ? | ? | 22 | 2.2µM* | 1 | ? | 10
COc1cc(NC(=O)N[C@@H](Cc2ccccc2)C(=O)O)cc(OC)c1 | -2% | 3% | 21 | ? | -4 | ? | 18
N=C1C(c2nc3ccccc3s2)=C(O)CN1C1CCCCC1 | -3% | 3% | 40 | 1% | 14 | 47% | .
O=C(c1cccc([N+](=O)[O-])c1)N1CCN(C/C=C/c2ccccc2)CC1 | 0% | ? | 17 | 2% | 11 | ? | .
CCN(CCO)c1nc(SC)nc2c1sc1nc(-c3ccco3)c3c(c12)CCC3 | 3% | ? | -2 | ? | 9 | ? | -1
O=C(N/N=C/CCc1ccccc1)c1ccc(CN2c3cccc4cccc(c34)S2(=O)=O)cc1 | ? | 2% | 13 | 8.9µM* | 10 | -32% | 25
CCOc1ccc(N2C(=O)/C(=C\c3ccccc3OC)S(=O)(=O)C2c2cccc([N+](=O)[O-])c2)cc1 (stereo not drawn) | 1% | -1% | -9 | 11µM* | -1 | ? | -34
CCN1CCN(CCC(=O)Nc2cc(OC)cc(OC)c2)CC1 | -1% | ? | -11 | 12% | -5 | ? | .
Cc1cc(OCc2ccc(C(=O)NN=C3CCCC3)cc2)ccc1Cl | -54% | 3% | 85* | 14µM* | 57* | 0% | ?
CC1CCN(C(=O)CSc2nc3ccccc3c(=O)n2Cc2ccc3c(c2)OCO3)CC1 | -16% | ? | -7 | ? | -1 | . | ?
COc1ccc(C2CC(=O)C=C(NNS(=O)(=O)c3ccc(C)cc3)C2)cc1 (stereo not drawn) | 5% | 12% | -16 | 4µM* | 3 | 56% | 15
O=Cc1ccc(OCC(=O)N2CCOCC2)cc1 | 0% | 35% | -7 | -2% | -1 | 10% | .
Cc1ccc2c(c1)N(CC(=O)Nc1ncccc1C)C(=O)C(C(C)C)O2 (stereo not drawn) | 3% | 20% | -2 | 17% | 1 | ? | .
CCN(CC(=O)Nc1c(F)cccc1F)C(=O)c1ccc(COc2ccccc2)o1 | 5% | -17% | . | . | . | 2% | .
CCOc1ccc2nc(Cl)sc2c1 | -8% | 40% | 13 | . | 7 | 46% | .
Cc1ccc(C(=O)Nc2nc3n(n2)C(c2ccccc2)CC(=O)N3)cc1 (stereo not drawn) | 1% | 34% | 8 | -4% | -2 | -1% | .
Cc1ccc(C)c2sc(N)nc12 | -1% | 19% | 1 | -1% | -3 | ? | .
O=C(Nc1nc(-c2ccccc2)cs1)c1ccc(S(=O)(=O)N2CCc3ccccc32)cc1 | 15% | ? | 10 | 5µM* | 2 | ? | ?
COc1ccc(/C=C(/C(=O)Nc2ccccc2C(=O)NC(C)C)c2ccccc2)cc1 | -16% | ? | -17 | 10% | -3 | ? | .
O=C(CN1C(=O)C(=O)N(C2CCCC2)C1=O)Nc1ccc(OC(F)F)cc1 | -4% | 1% | . | . | . | 64% | .
CC1(C)N=C(N)NC(Nc2ccc(Br)cc2)=N1 | -5% | 5.2µM* | -16 | 7.9µM* | 7 | . | -1
CC(=O)c1cccc(NC(=O)C(C)N(C)CC(=O)Nc2ccc(Cl)cc2)c1 (stereo not drawn) | 0% | -28% | -12 | -5% | -2 | ? | .
CCOC(=O)/C(C#N)=C1\CC2CCC1(C)C2(C)C (stereo not drawn) | 0% | -22% | -1 | . | 5 | 53% | .
SMILES | SARS PLP yeast | Pf growth 48h | Shiga inhibitor | NS1 inh | CHX counter | Pf growth 96h | NS1 inh valid
Cc1cccc(OCCNc2cc(N3CCN(C)CC3)ccc2[N+](=O)[O-])c1 | 4% | 1% | -14 | 0% | -3 | 5% | .
CCC(C)NC(=O)c1cc(CC(C)C)on1 (stereo not drawn) | -12% | 41% | 59* | ? | 49* | 12µM* | -17
Cc1cccc(C)c1OCC(O)CNC(C)(C)C (stereo not drawn) | -1% | -1% | -13 | -5% | -4 | ? | .
CC(C)c1ccc(C(=O)NN2CCOCC2)cc1 | -3% | -25% | -20 | 20% | -1 | -18% | .
Cc1onc(-c2c(Cl)cccc2Cl)c1C(=O)Nc1ccc2c(c1)OCCO2 | 1% | ? | 18 | -4% | 15 | 76% | .
CN(C)c1oc(-c2ccc(OCc3ccc(Cl)cc3)cc2)nc1C#N | -1% | 11% | -13 | 10µM* | 9 | ? | -3
O=C(Nc1nnc(S(=O)(=O)Nc2ccccc2)s1)C1CCCCC1 | 2% | 25% | 3 | 11% | -2 | -27% | .
COc1ccc(/C=N/NC(=O)c2cc(-c3ccc(C)cc3C)nc3ccccc23)cc1COC(C)=O | 1% | -8% | -8 | 10µM* | 13 | -7% | 6
CN(Cc1ccccc1)S(=O)(=O)c1ccc(Cl)c(C(=O)NCCCN2CCOCC2)c1 | 1% | 4% | . | . | . | 1% | .
CC(C)c1ccc(/C=N/NC(=O)c2cc(-c3cccc([N+](=O)[O-])c3)n[nH]2)cc1 | 0% | ? | 24 | 2% | -1 | ? | .
Cc1ccc(N2C(=O)CC(=O)NC2=O)cc1Cl | 5% | 9% | -1 | 10µM* | 2 | ? | 20
O=C(CNC(=O)c1ccc2c(c1)OCO2)NCc1cccs1 | -2% | . | . | . | . | . | .
CCOc1ccc(/C=C(\C(=O)O)c2ccc(S(=O)(=O)N3CCOCC3)s2)cc1OC | 15% | -6% | 19 | 8% | 3 | -29% | .
O=C(c1nn2c(C(F)(F)F)cc(-c3ccccc3)nc2c1Cl)N1CCOCC1 | -4% | ? | -21 | -13% | -6 | -2% | .
COc1ccc(CN2C(=O)NC(=O)/C(=C/c3ccc(OC)c(OC)c3OC)C2=O)cc1 | 0% | ? | 13 | 10µM* | -1 | ? | 35
O=C1COc2ccc(C(=O)CSc3nnc(Cc4cccs4)n3-c3ccc(Cl)cc3)cc2N1 | 1% | -1% | -13 | 18% | -3 | ? | .

Assay outcomes as filed in PubChem.
